Most compounds without a hit are left out; they make up all but 3.3% or so of the library.
GBA activity = alters purified human glucocerebrosidase activity. P04062. purified enzyme, resorufin glucoside fluorescence (screen aimed at inhibitors), 20 min. Potency, µM. 48,000 tested, 1.1% active. AID 360; in the data active = potency below about 15 µM;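 also: potency is read from the fitted curve at half-maximal effect; the screen sought inhibitors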
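Compounds titrated against 0.2 nM normal enzyme, 30 uM resorufin beta-D-glucopyranoside substrate, citrate/phosphate buffer with taurocholate and tween-20, pH 5.9. Reaction ran 20 min at room temperature; fluorescence (Ex 548/Em 600) gave AC50.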
FLuc inh = inhibitors of firefly luciferase | P08659 | purified firefly luciferase, luminescence, 8 min | Potency, µM (series often up to 57.1 µM), for the others: at the highest dose activity change, negative = inhibition, most hits filed as inhibitors | 72,000 tested, 2.2% active; also: potency is read from the fitted curve at half-maximal effect; % is scaled to controls: 0 for no effect and ±100 for the full control effect; nearly all actives have a fitted effect of over 40% in size
Target sequence (P08659 whole entry, looked up): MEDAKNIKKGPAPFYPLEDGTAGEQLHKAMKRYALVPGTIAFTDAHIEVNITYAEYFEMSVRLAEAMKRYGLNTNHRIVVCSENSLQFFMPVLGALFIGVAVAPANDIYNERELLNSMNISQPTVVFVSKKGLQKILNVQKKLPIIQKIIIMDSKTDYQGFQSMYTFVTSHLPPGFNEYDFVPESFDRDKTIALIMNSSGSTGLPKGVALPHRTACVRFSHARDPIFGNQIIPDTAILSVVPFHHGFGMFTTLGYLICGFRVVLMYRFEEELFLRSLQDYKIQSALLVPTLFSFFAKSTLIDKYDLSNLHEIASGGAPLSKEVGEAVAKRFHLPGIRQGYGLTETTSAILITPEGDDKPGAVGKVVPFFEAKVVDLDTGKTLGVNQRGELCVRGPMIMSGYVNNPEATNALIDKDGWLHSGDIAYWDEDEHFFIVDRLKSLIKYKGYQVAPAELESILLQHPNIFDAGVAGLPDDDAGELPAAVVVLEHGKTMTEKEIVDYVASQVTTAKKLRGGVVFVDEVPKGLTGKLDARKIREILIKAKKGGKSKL
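Substrate buffer containing 10 uM ATP (pH 7.2 imidazole, Mg2+, KCl, detergent, BSA) is dispensed, compound pinned in, then luciferase/luciferin detector mix added. After 8 min at ambient temperature, light output is measured.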
Epigenetic mod = derepresses silenced GFP locus in mouse C127i cells. mouse C127i GFP locus derepression, cytometry, 30 h. Potency, µM (titrated, usually from 46.1 µM), for the others: at the top dose GFP derepression (activation). 68,000 tested, 0.09% active. AID 597; also: % of control where 0% means no effect
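Murine C127i mammary cells carrying a silenced, stably integrated CMV-driven GFP reporter were treated with compound for 30 hours at 37 C. After PBS washes, GFP-positive cells were counted by laser-scanning microplate cytometry.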
HBB splice mod = modulators of hemoglobin beta chain splicing; HBB splicing reporter cell assay, activation; EGFP reporter with mutant IVS2-654 intron; response scale: normalised to 500 nM splice-correcting PNA; Potency, µM (series often up to 46.1 µM), for the others: top-dose activation, hits mostly activators; 65,000 tested, 0.06% active; AID 925; also: potency is read from the fitted curve at half-maximal effect; 0% is about no effect
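Compounds were applied for 2 days to HeLa EGFP-654 cells, 500/well in Optimem with 2% FCS. The reporter's EGFP is disrupted by mis-splicing of beta-globin intron IVS2-654. Readout: summed well GFP fluorescence from 488 nm laser scanning; reference was 500 nM antisense […] 654 PNA.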
Ub-GFP proteasome = inhibits proteasome, raising ubiquitin-GFP reporter fluorescence; Ubiquitin-GFP reporter cells, proteasome inhibition, GFP fluorescence; response scale: untreated = 0%, 10 µM MG-132 = 100%; Potency, µM (titrated, usually from 45.9 µM), without a hit: top-dose activation (GFP accumulation), hits mostly activators; 67,000 tested, under 10 active; AID 526; active = well fitted activation curve with a large enough effect, not every such curve was filed as active; also: potency is read from the fitted curve at half-maximal effect
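U2OS cells expressing ubiquitin(G76V)-GFP, seeded overnight in 0.5% FBS medium, then treated 4 hr at 37 C across 46 uM to 2.9 nM. GFP-positive cells counted by laser cytometry (488 ex/515 em); %activity scaled between basal and 10 uM MG-132.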
Bst PK mod = alters activity of Bacillus stearothermophilus pyruvate kinase | purified pyruvate kinase, luminescence ATP production; ribose 5-phosphate activator present at AC10 | Potency, µM | 51,000 tested, 1.2% active | AID 361; in the data active = potency below about 11 µM;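 the screen sought inhibitors and activators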;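 also: potency is read from the fitted curve at half-maximal effect; scaled between full activation by ribose 5 phosphate and full inhibition by luteolin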
Active calls of the source: *; [ ] = dose if it differs, or a comment. Unless noted, calls follow the shape of the dose curve; as a rule, active = well fitted curve in the direction sought with a large enough effect; inconclusive = small, poorly fitted or top-dose-only effect, or another doubt; inactive = no such curve, though single readings can be large; an effect the other way counts as inactive or inconclusive.

Results for O=C(Nc1cccc(Cn2cccn2)c1)c1cc2c(s1)CCCC2 ?
GBA activity: >77; FLuc inh: 13µM*; Epigenetic mod: 4%; HBB splice mod: 0%; Ub-GFP proteasome: 4%; Bst PK mod: inactive

Results for CC(C)C[C@@H](CC(=O)N[C@@H](CCCN)CC(=O)N[C@@H]1CCNC[C@H]1C(=O)N[C@H](CC(=O)N[C@@H](CCC(=O)O)CC(=O)O)CC(C)C)NC(=O)[C@@H]1CCCC[C@H]1N ?
HBB splice mod: -1%

How did Cc1ccc(-c2nnn(CC(=O)N(Cc3cccs3)C(C(=O)NC3CCCC3)c3ccco3)n2)o1 (stereo not given) do in these assays?
GBA activity: >77; FLuc inh: 3%; Epigenetic mod: -2%; Ub-GFP proteasome: 1%; Bst PK mod: >57

What do the screens show for `O=C(c1ccc2c(c1)OCCO2)C1CCN(S(=O)(=O)c2ccc(F)cc2)CC1`?
GBA activity: >77; FLuc inh: 0%; Epigenetic mod: -3%; Ub-GFP proteasome: 3%; Bst PK mod: 10*

Results for CCCC(=O)N1CCc2cc(-c3nc(N)sc3C)ccc21 ?
GBA activity: inconclusive; FLuc inh: inconclusive; Epigenetic mod: -5%; Ub-GFP proteasome: 1%

Results for CCOCCCNC(=O)c1ccc2c(c1)ncn2C1CCCC1 ?
GBA activity: >77; FLuc inh: -8%; Epigenetic mod: 1%; HBB splice mod: 0%; Ub-GFP proteasome: -3%; Bst PK mod: >57

What do the screens show for `c1ccc(CNc2ncncc2-c2ccoc2)cc1`?
FLuc inh: 1%[2.29 µM]; Epigenetic mod: 2%[9.22 µM]; HBB splice mod: 1%; Ub-GFP proteasome: -3%

What do the screens show for `CC(C)CCn1cnc2c(c1=O)c1nc3ccccc3nc1n2Cc1ccc2c(c1)OCO2`?
GBA activity: 6.1*; FLuc inh: 3%; Epigenetic mod: 4%; HBB splice mod: -1%[0.369 µM]; Ub-GFP proteasome: -3%; Bst PK mod: >57

Results for CCCCC1CN2C(CCC(C)C2c2ccc(Br)cc2)C(=O)O1 (stereo not given) ?
HBB splice mod: 3%[9.22 µM]

How did COc1ccc(OC2C=CC(C#Cc3ccc(F)cc3F)OC2CO)cc1 (stereo not given) do in these assays?
HBB splice mod: 2%[9.22 µM]

What do the screens show for `N#Cc1cc2cc3c(cc2nc1N1CCCCC1)OCCO3`?
GBA activity: >77; FLuc inh: 13µM*; Epigenetic mod: 0%; Ub-GFP proteasome: -2%; Bst PK mod: >57

What do the screens show for `CC(=O)Nc1cccc(NC(=O)Nc2ccc(C(C)=O)cc2)c1`?
GBA activity: >77; FLuc inh: 13µM*; Epigenetic mod: 2%; HBB splice mod: 0%; Ub-GFP proteasome: 2%; Bst PK mod: inactive

How did CCOC(=O)N/N=C1/C[C@@H](O)[C@@H](O)[C@@H]2[C@@H]3C(=O)N(C[C@@H]4CCCO4)C(=O)[C@H]3CC[C@H]12 do in these assays?
FLuc inh: 0%[11.4 µM]; HBB splice mod: 2%[9.22 µM]

Results for Cc1cc(C(=O)NCCC2=CCCCC2)c(C)o1 ?
GBA activity: >77; FLuc inh: 16µM*; Epigenetic mod: 6%; HBB splice mod: 4%; Ub-GFP proteasome: -3%

Results for O=C(Nc1ccc(C(=O)N2CCOCC2)cc1)Nc1cccc(Cl)c1 ?
GBA activity: >77; FLuc inh: 16µM*; Epigenetic mod: 0%; HBB splice mod: 0%[57.5 µM]; Ub-GFP proteasome: -2%

How did Cc1ncoc1C(=O)Nc1ccc2c(c1)OCCO2 do in these assays?
GBA activity: >77; FLuc inh: 20µM*; Epigenetic mod: 2%; HBB splice mod: 4%[1.84 µM]; Ub-GFP proteasome: 4%

What do the screens show for `COC(=O)c1[nH]c2ccc(C)cc2c1NC(=O)CN1CCCc2ccccc21`?
GBA activity: >77; FLuc inh: 1%; Epigenetic mod: 0%; HBB splice mod: 1%[1.84 µM]; Ub-GFP proteasome: 7%; Bst PK mod: 9.1*

How did CC(=O)NCCNc1ncnc2ccc(-c3ccccc3C#N)cc12 do in these assays?
FLuc inh: 1%[2.29 µM]; Epigenetic mod: 0%[9.22 µM]; HBB splice mod: -1%; Ub-GFP proteasome: 9%

Results for O=C(CSc1nc2ccccc2nc1SCC(=O)N1CCOCC1)N1CCOCC1 ?
FLuc inh: -3%; Epigenetic mod: -2%; HBB splice mod: 0%[9.22 µM]; Ub-GFP proteasome: 8%

Results for COc1cccc(-c2ccc(-c3noc(-c4ccccc4F)n3)c(OC)n2)c1 ?
GBA activity: 10*; FLuc inh: 2%; Epigenetic mod: 9%; HBB splice mod: -2%; Ub-GFP proteasome: -3%; Bst PK mod: >57

How did CO/N=C(\C)CCN1CCCCc2nc(C)c(C)cc21 do in these assays?
FLuc inh: 0%[11.4 µM]; HBB splice mod: 4%[9.22 µM]

Results for O=C(Nc1ccc(N2CCCCC2)cc1)c1ccc(F)cc1 ?
GBA activity: >77; FLuc inh: 4µM*; Epigenetic mod: -2%; HBB splice mod: 0%[57.5 µM]; Ub-GFP proteasome: 5%

What do the screens show for `Clc1ccc2c(c1)C1OCCC1C(c1ccco1)N2` (stereo not given)?
GBA activity: >77; FLuc inh: 16µM*; Epigenetic mod: -1%; Ub-GFP proteasome: -2%; Bst PK mod: 9.6*

What do the screens show for `CC(=O)c1cccc(NC(=O)Nc2ccc3c(c2)N(C)C(=O)CS3)c1`?
GBA activity: >77; FLuc inh: 16µM*; Epigenetic mod: 0%; HBB splice mod: -1%; Ub-GFP proteasome: 7%; Bst PK mod: inactive

Results for COc1ccccc1-c1cc(C(=O)NCc2ccc(F)cc2)no1 ?
GBA activity: 9.9*; FLuc inh: -2%; Epigenetic mod: 3%; HBB splice mod: 0%; Ub-GFP proteasome: 23%; Bst PK mod: >57

What do the screens show for `CCCCCCN1CC(O)=C(c2nc3ccccc3[nH]2)C1=N`?
GBA activity: 11*; FLuc inh: -1%; Epigenetic mod: 0%; HBB splice mod: 0%; Ub-GFP proteasome: 1%; Bst PK mod: >57

Results for c1ccc(CN2CCN(c3nc(-c4ccccc4)nc(-n4ccnc4)n3)CC2)cc1 ?
FLuc inh: 2%; Epigenetic mod: 0%; HBB splice mod: -1%; Ub-GFP proteasome: 7%; Bst PK mod: 4.4*

How did COC(=O)[C@@]1(Cc2ccccc2)[C@H]2c3cc(C(=O)N4CCCC4)n(Cc4ccc(O)c(OC)c4)c3C[C@H]2CN1C(=O)c1ccccc1 do in these assays?
HBB splice mod: 0%

Results for CCCn1c(=O)c2ccccc2n2c(SCCOc3ccccc3)nnc12 ?
GBA activity: >77; FLuc inh: 2%; Epigenetic mod: -3%; HBB splice mod: 0%[57.5 µM]; Ub-GFP proteasome: 3%

Assay outcomes (PubChem)
